Our source for the inhibition values is ChEMBL document CHEMBL5606458, “ASAP - ZIKV NS2B-NS3 protease fluorescence single point” (2024).

A word on the inhibition: it is the drop in the measured response relative to a control, in per cent.

The target in this test is Nonstructural protein 3 (Zika virus) (UniProt A0A024AXB9).
[1] abbreviates: PRVABC59, Concentration 50.0 uM, Number of replicates 1.0.
The mark [2] stands for this setting: PRVABC59, Concentration 15.0 uM, Number of replicates 1.0.

The campaign covered roughly 2,700 compounds. About 160 (5.9%) showed an effect of 50% or more. The full list was thinned out, with strong results kept by preference.

Sequence of Nonstructural protein 3 (Zika virus) (A0A024AXB9 as listed by the source): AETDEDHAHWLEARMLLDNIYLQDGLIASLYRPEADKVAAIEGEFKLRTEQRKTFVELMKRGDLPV

For `CCCCCN(CCCCC)C(=O)C1CCN(c2ccc(C=O)cc2)CC1`, under setting [1], the inhibition worked out at 26.1%.
For `O=Cc1ccc(N2CCC(C(=O)Nc3c(F)cc(F)cc3Cl)CC2)cc1`, under setting [1], the inhibition amounted to 23.6%.
For `COc1cc2c(cc1NC(=O)c1cc(Cl)ccc1NS(=O)(=O)c1ccc(Oc3ccccc3Cl)cc1)oc1ccccc12`, the inhibition under setting [2] was found to be 36.2%.
Regarding `O=C(Nc1ncccc1C(F)(F)F)c1cc(Cl)ccc1NS(=O)(=O)c1ccc(Oc2ccccc2Cl)cc1`, the inhibition under setting [2] worked out at 25.1%.
As to `Cn1cc(NC(=O)c2cccc3ncccc23)cn1`, the inhibition reads like this: (PRVABC59, Concentration 49.5 uM, Number of replicates 2.0, Standard deviation 3.392303236065074 %) -6.29%; (PRVABC59, Concentration 99.01 uM, Number of replicates 2.0, Standard deviation 4.211868261497117 %) -5.3%; (PRVABC59, Concentration 198.0 uM, Number of replicates 2.0, Standard deviation 3.7498965706755105 %) -3.61%.
`O=Cc1ccc(N2CCC(C(=O)N3CCN(CCOCCO)CC3)CC2)cc1`: the inhibition under setting [1] stood at 21.2%.
For the compound `COc1ccc([C@H](C)NC(=O)c2cc(Cl)ccc2NS(=O)(=O)c2ccc(Oc3ccccc3Cl)cc2)cc1`, the inhibition under setting [2] amounted to 35.3%.
As for `O=Cc1ccc(N2CCC(C(=O)Nc3ccc(Cl)nc3Cl)CC2)cc1`, the inhibition under setting [1] worked out at 20.5%.
Take `c1cnc2c(C3CCN(Cc4ccc5[nH]cnc5c4)CC3)c[nH]c2c1`: the inhibition is, setting by setting: (PRVABC59, Concentration 49.5 uM, Number of replicates 2.0, Standard deviation 2.816135776094685 %) 1.64%; (PRVABC59, Concentration 99.01 uM, Number of replicates 2.0, Standard deviation 1.9941147484327908 %) 7.38%; (PRVABC59, Concentration 198.0 uM, Number of replicates 2.0, Standard deviation 0.19707731493778816 %) 19.3%.
For `CC(C)(C)c1ccc(S(=O)(=O)N2CCN(C(=O)c3cc(Cl)ccc3NS(=O)(=O)c3ccc(Oc4ccccc4Cl)cc3)CC2)cc1`, under setting [2], the inhibition was 14.3%.
Take `COc1ccc(S(=O)(=O)N2CCC(C(=O)Nc3nc4ccccc4s3)CC2)cc1`: the inhibition (PRVABC59, Concentration 49.5 uM, Number of replicates 2.0, Standard deviation 3.281212488466362 %) is 4.02%; the inhibition (PRVABC59, Concentration 99.01 uM, Number of replicates 2.0, Standard deviation 0.8753020409515783 %) is 5.17%; the inhibition (PRVABC59, Concentration 198.0 uM, Number of replicates 2.0, Standard deviation 6.6794445217114635 %) was 7.79%.
For `COc1ccc(S(=O)(=O)Nc2ccc(C(=O)O)cc2)cc1`, the inhibition reads like this: (PRVABC59, Concentration 49.5 uM, Number of replicates 2.0, Standard deviation 1.0137935505852833 %) 2.03%; (PRVABC59, Concentration 99.01 uM, Number of replicates 2.0, Standard deviation 1.063246976754026 %) 4.7%; (PRVABC59, Concentration 198.0 uM, Number of replicates 2.0, Standard deviation 1.989546367228998 %) 3.61%.
As to `COc1ccc(S(=O)(=O)n2nc(OC(=O)c3ccccc3)cc2N)cc1`, the inhibition (PRVABC59, Concentration 49.5 uM, Number of replicates 2.0, Standard deviation 0.018531126353269887 %) came to 99.1%; the inhibition (PRVABC59, Concentration 99.01 uM, Number of replicates 2.0, Standard deviation 0.03874003445206144 %) was 99.1%; the inhibition (PRVABC59, Concentration 198.0 uM, Number of replicates 2.0, Standard deviation 0.035373681367799316 %) was found to be 99%.
For `CN(Cc1cccc(F)c1F)C(=O)c1cc(Cl)ccc1NS(=O)(=O)c1ccc(Oc2ccccc2Cl)cc1`, under setting [2], the inhibition stood at 31.2%.
With `CC(C)CCN(CCC(C)C)C(=O)c1cc(Cl)ccc1NS(=O)(=O)c1ccc(Oc2ccccc2Cl)cc1`, the inhibition under setting [2] turned out to be 18.8%.
Turning to `CS(=O)(=O)c1ccc(O)c(NC(=O)c2cc(Cl)ccc2NS(=O)(=O)c2ccc(Oc3ccccc3Cl)cc2)c1`, under setting [2], the inhibition stood at 32.3%.
Take `COc1nscc1-c1ccccc1C(=O)Nc1cnn(C)c1`: the inhibition by setting is: (PRVABC59, Concentration 49.5 uM, Number of replicates 2.0, Standard deviation 2.0613155081961194 %) -1.46%; (PRVABC59, Concentration 99.01 uM, Number of replicates 2.0, Standard deviation 1.0972097923679232 %) 1.42%; (PRVABC59, Concentration 198.0 uM, Number of replicates 2.0, Standard deviation 0.19246139208887503 %) 3.36%.
`O=C(Cn1sc2ccccc2c1=O)Nc1cccc(OCc2cn(CC(=O)Nc3ccccc3Oc3ccccc3)nn2)c1`: the inhibition by setting is: (PRVABC59, Concentration 49.5 uM, Number of replicates 2.0, Standard deviation 0.019067908615904634 %) 53.7%; (PRVABC59, Concentration 99.01 uM, Number of replicates 2.0, Standard deviation 0.0558469345004512 %) 58.2%; (PRVABC59, Concentration 198.0 uM, Number of replicates 2.0, Standard deviation 0.30102425600760013 %) 69.5%.
For `O=C(NCc1cccc(-n2cccn2)c1)c1cc(Cl)ccc1NS(=O)(=O)c1ccc(Oc2ccccc2Cl)cc1`, the inhibition under setting [2] came to 33.4%.
On to `CCN1CCN(c2ccc(NC(=O)c3cc(Cl)ccc3NS(=O)(=O)c3ccc(Oc4ccccc4Cl)cc3)cc2)CC1`, for which the inhibition under setting [2] was found to be 17.1%.
Still for that read-out and setting: next, `O=C(Nc1ccc(-n2ccnc2)cc1)c1cc(Cl)ccc1NS(=O)(=O)c1ccc(Oc2ccccc2Cl)cc1`: 63.6%.
Regarding `CCN(CC)S(=O)(=O)c1ccc(NC(=O)c2cc(Cl)ccc2NS(=O)(=O)c2ccc(Oc3ccccc3Cl)cc2)cc1`, under setting [2], the inhibition was 27.6%.
In the case of `Cc1nccn1-c1ccc(NC(=O)c2cc(Cl)ccc2NS(=O)(=O)c2ccc(Oc3ccccc3Cl)cc2)cc1`, the inhibition under setting [2] amounted to 43.8%.
On the same count and under the same terms, next, `O=C(Nc1ccc(-n2cccn2)cc1)c1cc(Cl)ccc1NS(=O)(=O)c1ccc(Oc2ccccc2Cl)cc1`: 71.5%.
For the compound `COc1ccc([C@@H](C)NC(=O)C2CCN(c3ccc(C=O)cc3)CC2)cc1OC`, where the note is “PRVABC59, Concentration 10.0 uM, Number of replicates 1.0”, the inhibition is 22.9%.
Take `O=C(N[C@H](c1ccccc1)C(F)(F)F)c1cc(Cl)ccc1NS(=O)(=O)c1ccc(Oc2ccccc2Cl)cc1`: under setting [2], the inhibition was 60.6%.
With `CC(C)(C)[C@H](NC(=O)c1cc(Cl)ccc1NS(=O)(=O)c1ccc(Oc2ccccc2Cl)cc1)c1ccccc1`, the inhibition under setting [2] worked out at 57.8%.
In the case of `C[C@@H](CC(C)(C)c1ccccc1)NC(=O)c1cc(Cl)ccc1NS(=O)(=O)c1ccc(Oc2ccccc2Cl)cc1`, the inhibition under setting [2] came out at 18.2%.
With `C[C@H](NC(=O)c1cc(Cl)ccc1NS(=O)(=O)c1ccc(Oc2ccccc2Cl)cc1)c1ccccc1C(F)(F)F`, under setting [2], the inhibition was 42.7%.
As to `O=C(N[C@H](c1ccccc1)[C@@H](O)c1ccccc1)c1cc(Cl)ccc1NS(=O)(=O)c1ccc(Oc2ccccc2Cl)cc1`, the inhibition under setting [2] turned out to be 45.7%.
Turning to `C[C@H](NC(=O)c1cc(Cl)ccc1NS(=O)(=O)c1ccc(Oc2ccccc2Cl)cc1)c1cccc(C(F)(F)F)c1`, the inhibition under setting [2] came to 39.3%.
Turning to `Cc1cnccc1NC(=O)c1cccc(-n2cnnn2)c1`, the inhibition (PRVABC59, Concentration 49.5 uM, Number of replicates 2.0, Standard deviation 4.148081450793093 %) was -4.56%; the inhibition (PRVABC59, Concentration 99.01 uM, Number of replicates 2.0, Standard deviation 2.8220872377424997 %) is -2.1%; the inhibition (PRVABC59, Concentration 198.0 uM, Number of replicates 2.0, Standard deviation 5.644174285824181 %) was -3.31%.
Regarding `O=Cc1ccc(N2CCC(C(=O)Nc3ccc(F)cc3Br)CC2)cc1`, the inhibition under setting [1] came to 20.8%.
As for `CCN(CCOc1ccccc1C)C(=O)C1CCN(c2ccc(C=O)cc2)CC1`, under setting [1], the inhibition worked out at 25.1%.
Turning to `O=C(c1cc(Cl)ccc1NS(=O)(=O)c1ccc(Oc2ccccc2Cl)cc1)N1CCCN(c2ccc(C(F)(F)F)cn2)CC1`, the inhibition under setting [2] came out at 30%.
Turning to `CCN1CCOC[C@H]1C(=O)Nc1cc(Cl)cc(C(=O)NC(C)(C)CO)c1`, the inhibition (PRVABC59, Concentration 49.5 uM, Number of replicates 2.0, Standard deviation 1.425535849610213 %) was -1.8%; the inhibition (PRVABC59, Concentration 99.01 uM, Number of replicates 2.0, Standard deviation 1.345541763339264 %) was -2.76%; the inhibition (PRVABC59, Concentration 198.0 uM, Number of replicates 2.0, Standard deviation 3.0049064318797343 %) is -3.73%.
